The results in this text go back to PubChem BioAssay AID1851 (National Center for Advancing Translational Sciences (NCATS), 2009).

Where “and” joins values, the source holds several entries; their conditions need not be identical. Equal values may be shown once. In all, about 16,000 compounds went through this assay and about 5,700 (36%) were called active. Another 24% or so got no clear call; they are omitted. The list shows a part of the results. A number with no mark means an inactive call. Calls follow the shape of the dose curve; as a rule, active = well fitted curve in the direction sought with a large enough effect; inconclusive = small, poorly fitted or top-dose-only effect, or effect the other way; inactive = no such curve, though single readings can be large or run the other way.
% is scaled to controls: 0 for no effect and ±100 for the full control effect.

Chain of Cytochrome P450 1A2 (Homo sapiens) (P05177 whole entry, looked up): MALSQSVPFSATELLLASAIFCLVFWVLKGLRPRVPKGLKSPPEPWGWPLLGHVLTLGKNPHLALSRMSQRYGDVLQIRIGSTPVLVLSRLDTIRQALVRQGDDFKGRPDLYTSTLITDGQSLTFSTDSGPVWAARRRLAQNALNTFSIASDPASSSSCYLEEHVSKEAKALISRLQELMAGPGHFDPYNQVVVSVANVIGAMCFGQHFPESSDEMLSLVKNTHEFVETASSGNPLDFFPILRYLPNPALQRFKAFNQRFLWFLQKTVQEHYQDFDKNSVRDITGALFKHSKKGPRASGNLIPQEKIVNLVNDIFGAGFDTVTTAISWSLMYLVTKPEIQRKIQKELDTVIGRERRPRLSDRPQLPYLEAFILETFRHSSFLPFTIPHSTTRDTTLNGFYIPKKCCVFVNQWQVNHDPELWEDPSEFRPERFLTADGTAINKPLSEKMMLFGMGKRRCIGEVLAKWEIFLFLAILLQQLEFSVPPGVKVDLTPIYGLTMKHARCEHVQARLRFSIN

This assay addresses Cytochrome P450 1A2 (Homo sapiens) (UniProt P05177). The assay is described as follows: Cytochrome panel assay with activity outcomes. The note with it: recombinant CYP, pro-luciferin dealkylation, luminescence, p450-cyp1a2; series mostly up to 57.1 µM; activity, negative = inhibition: at the top concentration. The method, then: The P450 gene superfamily is involved in the metabolism and clearance of xenobiotics. This assay used various human CYP P450 isozymes to measure the dealkylation of various pro-luciferin substrates to luciferin. The luciferin is then measured by luminescence after the addition of a luciferase detection reagent. Pro-luciferin substrate concentration in the assay was equal to its KM for its CYP P450 isozyme. Inhibitors and some substrates limit the production of luciferin, and decrease measured luminescence.
NCGC Assay Protocol Summary:
1, Reagent, 2 uL, Isozyme and Pro-Luciferin
2, Library compounds, 23 nl, 40 uM to 0.24 nM dilution series
3, Controls, 23 nl, Isozyme specific inhibitor
4, Reagent, 2 uL, NADPH regeneration solution
5, Incubation time, 60 min, Isozyme specific temperature
6, Reagent, 4ul, Detection reagent
7, Incubation time, 20 min, Isozyme specific temperature
8, Detection, 1 sec, ViewLux luminescent read
The luciferase-based P450-GloTM Screening Systems were obtained from Promega (Madison, WI) for CYP 1A2 (V9770), CYP 2C9 (V9790), CYP2 C19 (V9880), CYP 2D6 (V9890), and CYP 3A4 Luciferin-PPXE (V9910) and were adapted for 1,536-well microplates and an automated protocol. The control compounds furafylline for 1A2 (F124), sulfaphenazole for CYP 2C9 (S0758), ketoconazole for CYP 2C19 (K1003), quinidine for 2D6 (Q3625), and ketoconazole for 3A4 (K1003) were purchased from Sigma Aldrich (St. Louis, MO). Recombinant P450 enzymes were obtained from baculovirus constructs expressed in insect cells (BD/Gentest).
Medium-binding white solid Kalypsys plates used. Mixtures kept on ice. 1A2: 10 nM 1A2, 100 uM Luc-ME, 100 mM KPO4; 2C9: 10 nM 2C9, 100 uM Luc-H, 25 mM KPO4; 2C19: 5 nM 2C19, 10 uM Luc-H EGE, 50 mM KPO4; 2D6: 5 nM 2D6, 30 uM Luc-ME EGE, 100 mM KPO4; 3A4: 10 nM, 25 uM Luc-PPXE. All amounts are reflected in their final concentration, working concentration is 2x.
NADPH regeneration solution: 1.3 mM NADP+, 3.3 mM glucose-6-phosphate, 3.3 mM MgCl2, 0.4 U/mL glucose-6-phosphate dehydrogenase for all isozymes, 200 mM KPO4 for 3A4. Mixture prepared at RT but kept on ice during automated run.
RT incubation in auxilliary plate hotel for 1A2, 2D6, and 3A4; 37C for 2C9 and 2C19.
Keywords: P450, CYP1A2, CYP2C19, CYP2C9, CYP2D6, CYP3A4, Luciferase, MLSMR, MLSCN, NIH Roadmap, qHTS, NCGC
Regarding `CC(C)Cn1cnc2c(Sc3c([N+](=O)[O-])ncn3C)nc(N)nc21`, the activity, negative = inhibition is 8.13% [at 2.29 µM].
On the same count and under the same terms, then `O=C(N/C(=C\c1cccs1)C(=O)N1CCCCCC1)c1ccccc1`, with -15.2%.
In the case of `Cc1cccc(C(=O)N2CCN(c3ccc([N+](=O)[O-])c(NCc4ccco4)c3)CC2)c1`, the “activity, negative = inhibition” value was -10.7%.
For the molecule `CCn1c(SCC(=O)NC(=O)NCc2ccco2)nnc1-c1cccs1`, the “activity, negative = inhibition” value is -19.9%.
With `Cc1sc(NC(=O)c2ccco2)c(C(c2cccnc2)N2CCN(C)CC2)c1C` (stereo not given), the “activity, negative = inhibition” value was -7.13%.
With `O=C(CNC(=O)c1ccc([N+](=O)[O-])cc1)c1ccccc1`, the “activity, negative = inhibition” value was -9.2%.
As for `Nc1nc(SC/C=C\c2ccccc2)c2[nH]cnc2n1`, the AC50 is 5.01 µM (active).
With `O=c1c2ccccc2nnn1CSc1nnc(COc2ccc(Cl)cc2)n1Cc1ccco1`, the half-maximal activity concentration (AC50) (as a rule, the concentration at which the activity in the assay is half-maximal) was 3.16 µM (active).
Regarding `CCn1c(-c2nonc2NC(=O)c2ccccc2)nc2ccccc21`, the AC50 was 0.891 µM (active).
In the case of `CCCC[C@@H]1C[C@H]1C(NC(=O)Cc1ccccc1)c1ccc(-c2ccccc2)cc1` (stereo not given in full), the “activity, negative = inhibition” value was -13%.
Still for that read-out and setting: for `Cc1cnc2cc(Cl)ccc2c1SCC(=O)O` the value was -2.26% [at 2.29 µM].
For the molecule `CC(=O)[C@@]1(O)CC[C@H]2[C@H]3C[C@@H](C)C4=CC(=O)C=C[C@]4(C)[C@@]3(F)[C@@H](O)C[C@]21C`, the activity, negative = inhibition was -14.8% [at 25.6 µM].
Consider `CCc1c2c(nc3c(C(C)C)cccc13)-c1cccc(=O)n1C2`, for which the AC50 was 0.398 µM (active).
Take `COC(=O)c1ccc(C2C(Oc3ccccc3)C(=O)N2CCc2ccc(OC)c(OC)c2)cc1` (stereo not given): the “activity, negative = inhibition” value is 4.21%.
For `CCC(C)[C@H](NC(=O)Nc1ccc(Oc2ccccc2)cc1)C(=O)O` (stereo not given in full), the AC50 result was “inactive”.
As to `COC(=O)C1CSC(C(=O)OC)N1C(=O)Nc1c(C)cccc1C` (stereo not given), the “activity, negative = inhibition” value was -18.8%.
Consider `COc1ccc(CSC2=C(C#N)C(=O)NC3(CCCCC3)S2)cc1`, for which the activity, negative = inhibition is -5.77% [at 2.29 µM].
Regarding `Nc1ccc(S(=O)(=O)NCCS(=O)(=O)O)cc1`, the activity, negative = inhibition is -3.14% [at 2.29 µM].
The same measure, in the same setting: for `COc1ccccc1N1CCN(CCN(C(=O)C2CCCCC2)c2ccccn2)CC1` the value was -4.46%.
The same measure, in the same setting: then `O=c1[nH]cc(CS(=O)(=O)Cc2c[nH]c(=O)[nH]c2=O)c(=O)[nH]1`, with -24.4% [at 11.4 µM].
As for `O=C(Nc1nccs1)C1Cc2ccccc2CN1S(=O)(=O)c1ccc(F)cc1` (stereo not given), the AC50 is 2.24 µM (active).
For `COc1ccc(CCCO[C@@H](Cn2ccnc2)c2ccc(OC)cc2)cc1`, the AC50 was 0.0158 µM (active).
On to `CCCc1c(O)c2ccccc2n(-c2ccccc2)c1=O`, for which the AC50 was 14.1 µM (active).
Still for that read-out and setting: for `COc1cccc(-c2nnc3n2N=C(C(C)(C)C)CS3)c1` the value was 2.82 µM (active).
In the case of `CO[C@@]12C[C@@H](COC(=O)c3cncc(Br)c3)CN(C)[C@H]1Cc1cn(C)c3cccc2c13`, the AC50 is 5.01 µM (active).
Same read-out and setting: for `CC1=NN(c2ccccc2)C(=O)[C@@H]1N=Nc1ccc(S(N)(=O)=O)cc1` the value was 1.26 µM (active).
On the same count and under the same terms, for `CO[C@]1(NC(=O)CSCC#N)C(=O)N2C(C(=O)O)=C(CSc3nnnn3C)CS[C@H]21` the value was “inactive”; for `Cc1ccc(/C=C/C(=O)N2CC(C)CC(C)C2)o1` (stereo not given), 8.91 µM (active).
Take `O=C(O)CN1CCN(Cc2ccccc2)C1=O`: the “activity, negative = inhibition” value was -26.6%.
Regarding `c1ccc2c(N3CCOCC3)nc(-c3ccoc3)nc2c1`, the AC50 is 1.26 µM (active).
Turning to `CN(C)Cc1ccc(-c2cc3onc(-c4ccccc4)c3c(=O)n2C)cc1`, the activity, negative = inhibition was -13.3% [at 11.4 µM].
As for `N[C@@H]1[C@@H]2[C@@H]3C[C@H]4N(CC[C@@]14C(=O)C(=O)O)CC3=CCO[C@@H]2CC(=O)O`, the activity, negative = inhibition is -16.1% [at 11.4 µM].
In the case of `COC(=O)c1c(NC(=O)Cn2cc([N+](=O)[O-])cn2)sc2c1CCC2`, the AC50 is 1.26 µM (active).
Take `O=C(NCCC[N+]1=CC=N[C@H]1c1ccccc1)N1CCCc2nc(-c3ccc(Br)cc3)ccc21`: the activity, negative = inhibition is 7.37% [at 11.4 µM].
Regarding `COCC(=O)N1CCC2(CCCN(C(=O)Nc3cccc(C#N)c3)C2)CC1`, the “activity, negative = inhibition” value is 0.755%.
Take `Cc1ccc(CNCC(O)(c2ccc(F)cc2)c2ccc(F)cc2)cc1`: the “activity, negative = inhibition” value was -25.5%.
As for `N#CCCn1c(=O)c(-c2ccccc2)nc2cnc(OCc3ccccc3)nc21`, the AC50 is 3.16 µM (active).
Consider `O=C(O)CSc1nc2ccccc2[nH]1`, for which the “activity, negative = inhibition” value was -19.8% [at 11.4 µM].
Take `Cc1cc(C)c(C#N)c(SCC(=O)c2ccc(Cl)cc2Cl)n1`: the AC50 is 2.24 µM (active).
The same measure, in the same setting: then `CCOC(=O)Cc1csc(NC(=O)c2ccc(Cl)nc2)n1`, with 10 µM (active).
In the case of `CCN1CCN(C(=O)CCc2nc3ccccc3c(=O)[nH]2)CC1`, the AC50 result was “inactive”.
In the case of `NCCNC(=O)c1ccc(Cl)cc1`, the AC50 is 12.6 µM (active) and 10 µM (active).
Still for that read-out and setting: for `COc1cc(NC(=O)COC(=O)c2nc3nc(C)cc(C)n3n2)cc(OC)c1` the value was 14.1 µM (active); for `c1ccc2cc(NCNc3ccc4ccccc4c3)ccc2c1`, 0.631 µM (active); for `COc1ccc(C(=S)Nc2ccccc2)cc1`, 0.631 µM (active).
